Data on nine compounds can be found in PubChem BioAssay (NCATS).

The structures appear in SMILES notation. Several values for one entry are separate records, joined by “and”; a condition that tells them apart may be missing. Equal entries are not always repeated. Results filed as inconclusive are left out. Values without a mark were called inactive. Activity calls are given as the source filed them. The call rests on the fitted dose curve; in most records, active means well fitted curve in the direction sought with a large enough effect; inconclusive means small, poorly fitted or top-dose-only effect, or another doubt; inactive means no such curve, though single readings can be large; an effect the other way counts as inactive or inconclusive.

A short description of assay [1]: Viability qHTS for spleen associated tyrosine kinase inhibitor (SYKi) naive MV4-11 cells (AID 1963823). Further: nearly all actives have a fitted effect of over 40% in size. Put shortly:
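Luminescence from CellTiter-Glo, developed 10 min at room temperature, gave viability of MV4-11 cells never exposed to SYK inhibitor. Cells (500/well) had been incubated with compounds for 72 hr under standard culture conditions.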
(In general: In qHTS, concentration-response curves come from the screen itself.)

Assay [2] is described as follows: Viability qHTS for spleen associated tyrosine kinase inhibitor (SYKi) drug resistant MV4-11 cells (AID 1963824). Further: nearly all actives have a fitted effect of over 35% in size. The method, boiled down:
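SYK inhibitor-resistant MV4-11 AML cells, 500 per well, added to predispensed compounds and incubated 72 hr at 37 C, 5% CO2. Viability measured by CellTiter-Glo luminescence after 10 min at room temperature.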

Assay [3] is described as follows: Cellular viability qHTS for adrenocortical cancer (ACC) cell line SW-13 (AID 1963989). Further: nearly all actives have a fitted effect of over 65% in size.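 On activity (max response): cells grown in serum-free medium with ITS supplement; on the % scale 0 is the no-effect control and ±100 the full control effect.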 The settings on record: SW-13 ACC cells viability, CellTiter-Glo, 48 h; activity (max response): active compounds read low. The method, boiled down:
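Here, serum-free SW-13 cultures were dosed up to 46 uM. Following 48 h, ATP-dependent luminescence (CellTiter-Glo) reported viable cells, and logistic modeling produced IC50 values.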

The nature of assay [4]: Cellular viability qHTS for adrenocortical cancer (ACC) cell line NCI-H295R (AID 1963990). Further: nearly all actives have a fitted effect of over 60% in size. Put shortly: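 Viability of NCI-H295R after 48 h of treatment (final up to 46 uM) measured through cellular ATP luminescence.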
Potency means the concentration at half of the fitted maximal effect.

With `CN1CCCN=C1/C=C/c1cccs1`, the Potency entry in assay [1], in assay [2] and in assay [4] was “inactive” each time. The activity (max response) in assay [3] is 0.0735% and 9.48%.

Turning to `Cc1cc(O)cc2c1O[C@](C)(CCC[C@H](C)CCC[C@H](C)CCCC(C)C)CC2`, the Potency result in assay [1], in assay [2] and in assay [4] was “inactive” each time. For the same compound, the activity (max response) in assay [3] was 7.62%.

As to `FC(F)(F)c1ccc(Nc2nc(-c3c(C(F)(F)F)nc4ccccn34)cs2)cc1`, the Potency in assay [1] was 184 nM (active); in assay [2], 130 nM (active); in assay [3], 0.282 µM (active); in assay [4] it was 0.316 µM (active).

In the case of `Cn1cc(/C=C/C(=O)c2cccc(F)c2)cc1/C=C/C(=O)NO`, the Potency in assay [1] is 3720 nM (active); in assay [2] it was 4170 nM (active). Further, the activity (max response) in assay [3] was 9.4%. Further, in assay [4], the Potency entry is “inactive”.

With `O=C(Nc1cc(Oc2cc(F)c(NC(=O)C3(C(=O)Nc4ccc(F)cc4)CC3)cc2F)ccn1)C1CC1`, the Potency in assay [1] was 23.1 nM (active) and 59 nM (active); in assay [2] it was 25.9 nM (active) and 66.1 nM (active). In assay [3], the activity (max response) was -9.83%. Also, in assay [4], the Potency result was “inactive”.

As for `CCCc1ccc(OCC(=O)N2CCN(C(=O)COc3ccc(CCC)cc3OC)CC2)c(OC)c1`, the Potency entry in assay [1], in assay [2] and in assay [4] was “inactive” throughout. In addition, the activity (max response) in assay [3] is 4.95%.

In the case of `OCc1ccccc1O[C@@H]1O[C@H](CO)[C@@H](O)[C@H](O)[C@H]1O`, the Potency entry in assay [1], in assay [2] and in assay [4] was “inactive” throughout. The activity (max response) in assay [3] was -1.84%.

For `FC(F)(F)c1ccc(CNc2ccc(Cc3c[nH]c4ncccc34)cn2)cc1`, the Potency in assay [1] was 259 nM (active) and 116 nM (active); in assay [2] it was 206 nM (active) and 291 nM (active); in assay [3], 10 µM (active); in assay [4], 11.2 µM (active).

For `CC(C)(O)[C@H]1CC[C@@](C)([C@H]2[C@@H](O)C[C@@]3(C)[C@@H]4C[C@H](O[C@@H]5O[C@H](CO)[C@@H](O)[C@H](O)[C@H]5O)[C@H]5C(C)(C)[C@@H](O[C@@H]6OC[C@@H](O)[C@H](O)[C@H]6O)CC[C@@]56C[C@@]46CC[C@]23C)O1`, the Potency entry in assay [1], in assay [2] and in assay [4] was “inactive” each time. Also, in assay [3], the activity (max response) is 1.01%.
